Experimental data published in PubChem BioAssay (Tox21).
Inconclusive results are not listed. A number with no mark means an inactive call. Calls of active or inactive are those of the source. Calls come from the whole dose curve; as a rule, active = well fitted activation curve with a large enough effect in the signal ratio in the repeat runs (not every such curve was filed as active); inconclusive = weak or mixed curves, or effect the other way; inactive = flat fitted curve, though single readings scatter; the % refers to the signal ratio.

biological target: Bile acid receptor (Homo sapiens) (UniProt Q96RI1); assay: qHTS assay to identify small molecule agonists of the farnesoid-X-receptor (FXR) signaling pathway (AID 743220); conditions: HEK293T FXR-UAS-bla, beta-lactamase FRET ratio, 16 h; series mostly up to 62.6 µM; activation: at the top concentration
Excerpt: National Center for Advancing Translational Sciences [NCATS]
NIH Chemical Genomics Center [NCGC]
U.S. Environmental Protection Agency [EPA]
National Institutes of Environmental Health Sciences [NIEHS]
National Toxicology Program [NTP]
U.S. Food and Drug Administration [FDA]
The farnesoid-X-receptor (FXR), a nuclear hormone receptor, is highly expressed in liver, intestine, kidney and adrenal cortex. Natural ligands of FXR are the bile acids (Cholic acid, Chenodeoxy cholic acid etc). FXR is an important regulator of diverse metabolic pathways, including the bile acid homeostasis, lipid and glucose metabolisms. FXR regulates the expression of target genes by binding either as a monomer or as a heterodimer with the retinoid X receptor (RXR). Numerous studies have reported that FXR exerts protective function during cholestasis, diabetes, liver regeneration, and cancer. To identify compounds that activate FXR signaling, GeneBLAzer FXR-UAS-bla HEK 293T cell line (Invitrogen, Carlsbad, CA) containing a beta-lactamase reporter gene under the control of a UAS response element was used to screen the Tox21 10K compound library.
Tox21 Assay Protocol Summary:
FXR-bla cells were dispensed at 5000 cells/5uL/well in 1536-well black wall/clear bottom plates using a Multidrop Combi (Thermo Fisher Scientific, Waltham, MA) dispenser. After the assay plates were incubated at 37C and 5% CO2 for 5 h, 23 nL of compounds dissolved in DMSO, positive controls or DMSO only was transferred to the assay plate by a Pintool station (Kalypsys, San Diego, CA). The assay plates were incubated at 37C for 16 h. After 1 uL of LiveBLAzerTM B/G FRET substrate was added using a Bioraptr Flying Reagent Dispenser (FRD) workstation (Beckman Coulter, Indianapolis, IN), the plates were incubated at room temperature for 2 h, and fluorescence intensity was measured by an Envision plate reader (PerkinElmer, Shelton, CT).
% is set by controls: 0 for no effect and ±100 for the full control effect; potency is the fitted concentration of half-maximal effect.

Bile acid receptor (Homo sapiens), sequence (Q96RI1 whole entry, looked up): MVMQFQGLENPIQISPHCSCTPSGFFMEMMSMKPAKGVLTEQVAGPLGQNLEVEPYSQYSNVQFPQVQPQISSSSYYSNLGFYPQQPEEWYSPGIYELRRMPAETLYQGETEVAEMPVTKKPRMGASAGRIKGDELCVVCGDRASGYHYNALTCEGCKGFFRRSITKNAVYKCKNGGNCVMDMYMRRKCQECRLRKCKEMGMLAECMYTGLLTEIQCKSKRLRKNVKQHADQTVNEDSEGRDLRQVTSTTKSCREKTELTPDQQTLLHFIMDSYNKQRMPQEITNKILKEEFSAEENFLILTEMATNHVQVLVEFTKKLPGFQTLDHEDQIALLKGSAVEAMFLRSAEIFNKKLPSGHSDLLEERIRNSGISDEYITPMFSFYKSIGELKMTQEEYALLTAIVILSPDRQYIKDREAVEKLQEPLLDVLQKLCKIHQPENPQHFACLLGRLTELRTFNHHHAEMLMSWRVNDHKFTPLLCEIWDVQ

Compound | activation | Potency
O=[N+]([O-])c1ccc(F)c(Cl)c1 | 2.47% | 
C=C(C)c1cccc(C(=C)C)c1 | 1.74% | 
C[C@@H](O)[C@H](N)C(=O)O | 0.8% [at 29.1 µM] | 
Cc1cc(C(C)(C)C)c(O)c(C)c1Cn1c(=O)n(Cc2c(C)cc(C(C)(C)C)c(O)c2C)c(=O)n(Cc2c(C)cc(C(C)(C)C)c(O)c2C)c1=O | -1.17% | 
Nc1ccc(Oc2ccc(Cl)cc2)cc1 | -1.28% | 
Cc1ccc(C)cc1 | -3.34% | 
O=C1CCCCCCCCCCCCCCCO1 | 0.162% | 
CN1CCC[C@@H]1CCO[C@](C)(c1ccccc1)c1ccc(Cl)cc1 | -0.885% | 
COC(C)=O | 1.35% [at 81.1 µM] | 
CC(C)=CCNc1ncnc2c1ncn2[C@@H]1O[C@H](CO)[C@@H](O)[C@H]1O | 2.26% | 
CCCCCCOC(=O)C(C)CC (stereo not given) | 1.29% | 
Fc1ccc(C(c2ccc(F)cc2)N2CCNCC2)cc1 | 2.59% | 
CC(C)OC(=O)C(O)(CC(=O)O)CC(=O)O | 1.84% | 
CCCCC(CC)CN1CN(CC(CC)CCCC)CC(C)(N)C1 (stereo not given) | 1.2% | 
CCCC[P+](C)(CCCC)CCCC | 2.91% [at 81.1 µM] | 
CC(C)(C)c1csc(-c2cc3cc(OCc4ccccc4CC(=O)O)ccc3o2)n1 | -1.21% | 
CCCCC(CC)COC(=O)CCCCC(=O)OCc1ccccc1 (stereo not given) | 2.65% | 
CCCCCC/C=C\CCCCCCCC(=O)O | -0.861% | 
COc1cc(S(=O)(=O)O)c(C)cc1N=Nc1c(O)ccc2cc(S(=O)(=O)O)ccc12 | 1.88% | 
O=C1OC2(c3ccc(O)cc3Oc3cc(O)ccc32)c2ccc(N=C=S)cc21 | -6.05% [at 81.1 µM] | 

Compound | activation | Potency
CC1(C)CCC[C@]2(C)[C@H]3CC(=O)O[C@]3(C)CC[C@@H]12 | 5.64% | 
Cl[Si](Cl)(c1ccccc1)c1ccccc1 | 5.79% [at 81.1 µM] | 
COC(=O)c1ccccc1OC | -1.15% | 
C#Cc1ccc(-c2ccccc2F)cc1 | -0.0322% | 
CN(C)[C@@H](CCOc1cccc2ccccc12)c1ccccc1 | 0.508% | 
OC12N=C(c3ccccc3)SC1Cc1cc(Cl)ccc12 (stereo not given) | -0.0855% | 
COc1c(C)c2c(c(O)c1C/C=C(\C)CCC(=O)OCCN1CCOCC1)C(=O)OC2 | -1.77% | 
CCC(CC)(CC(=O)Nc1cccc(/C=C/c2nc(C3CCC3)cs2)c1)C(=O)O | 0.94% | 
CC(CCc1ccccc1)NCC(O)c1ccc(O)c(C(N)=O)c1 (stereo not given) | -0.627% | 
CN(C)c1ccc(C(=C2C=CC(=[N+](C)C)C=C2)c2ccc(N(C)C)cc2)cc1 | 4.77% | 
CCN(CC)C(=O)c1cc(S(=O)(=O)Cc2ccccc2)c(N2CCC(c3ccccc3)CC2)cc1N(CC)CCN(C)C | 0.0155% [at 29.1 µM] | 
O=C1CCc2cc(OCCCCc3nnnn3C3CCCCC3)ccc2N1 | -0.566% | 
C#CC1(O)CC[C@H]2[C@@H]3CCC4=CCCC[C@@H]4[C@H]3CC[C@@]21C (stereo not given in full) | -1.05% | 
CCN(CC)c1ccc2c(-c3ccc(S(=O)(=O)O)cc3S(=O)(=O)[O-])c3ccc(=[N+](CC)CC)cc-3oc2c1 | -1.32% [at 81.1 µM] | 
O=S(=O)(O)c1ccc(Nc2nc(Nc3ccc(/C=C/c4ccc(Nc5nc(Nc6ccc(S(=O)(=O)O)cc6)nc(N(CCO)CCO)n5)cc4S(=O)(=O)O)c(S(=O)(=O)O)c3)nc(N(CCO)CCO)n2)cc1 |  | 33.1 µM (active)
O=C(O)Cc1ccccc1Nc1c(Cl)cccc1Cl |  | inactive
CC(CO)Oc1ccccc1 (stereo not given) | 0.123% [at 81.1 µM] | 
O=C(Oc1ccccc1)Oc1ccccc1 | 0.403% | 
COc1ccc2cc1Oc1ccc(cc1)C[C@H]1c3c(cc4c(c3Oc3cc5c(cc3OC)CCN(C)[C@@H]5C2)OCO4)CCN1C | -6.34% | 
O=[N+]([O-])c1ccc(O)cc1C(F)(F)F | -0.713% | 
